Activity calls are given as the source filed them. The calls were made as follows: active = hit-call score of the fitted dose curve at least 0.9, where 1 is the maximum; inactive = score below 0.9.
Assay: BSK_3C_uPAR: BioMAP Diversity Plus: 3C Assay for Urokinase-type plasminogen activator receptor (uPAR) Biomarker Activity (AID 2282998)
Conditions: BioMAP 3C HUVEC, uPAR biomarker ELISA; actives raise or lower the signal
Description: BSK_3C is a cell-based, multiplexed-readout assay that uses umbilical vein endothelium, a human vascular primary cell, with measurements taken at 24 hours after chemical dosing in a 96-well plate.BSK_3CAR is an assay component measured in the BSK_3C assay. It measures uPAR antibody related to regulation of gene expression using ELISA technology.Data from the assay component BSK_3CAR was analyzed into 1 assay endpoint. This assay endpoint, BSK_3CAR, was analyzed with bidirectional fitting relative to DMSO as the negative control and baseline of activity. Using a type of binding reporter, gain or loss-of-signal activity can be used to understand changes in the signaling as they relate to the gene PLAUR. Furthermore, this assay endpoint can be referred to as a primary readout, because this assay has produced multiple assay endpoints where this one serves a signaling function. To generalize the intended target to other relatable targets, this assay endpoint is annotated to the cytokine intended target family, where the subfamily is plasmogen activator.
The levels of cell surface (or secreted, indicated by the prefix "s") biomarker endpoints were measured by ELISA. Overt cytotoxicity to cells in confluent adherent cultures (all systems other than the BT system) was assessed by measuring total protein levels using sulforhodamine B (SRB) staining in parallel cultures at the time of biomarker measurements, indicated as SRB endpoints. For proliferation assays for adherent cell types, individual cell types are cultured at sub-confluence and relative cell numbers quantified by SRB staining at time points optimized for each system (48 h: 3C and CASM3C systems; 72 h: BT and HDF3CGF systems; 96 h: SAg system). SRB was performed by staining cells with 0.1% SRB after fixation with 10% TCA and reading wells at 560 nm.Viability and proliferation of PBMC (T cells) was quantified by Alamar Blue reduction for the SAg and BT systems. For PBMC viability (referred to as PBMC Cytotoxicity within the assay endpoint names), cells were plated (75,000/well in a 96-well plate) and then chemical samples added for 1 h before addition of activators, SEB and TSST-1 (20 ng/mL final concentration each). Cells were incubated for 90 h. Then, Alamar Blue (20 uL/well) (Invitrogen, Cat DAL1100) was added for 6 h, and the plates were read with a fluorescence microplate reader at 546/580 nm (excitation/emission). For PBMC proliferation, cells were plated and activated as above but incubated for only 16 h prior to addition of Alamar Blue. Plates were read after 6 h.
In the case of `CN/C(=N\[N+](=O)[O-])NCc1cnc(Cl)s1`, the outcome is reported as “inactive”. With `CCNC(=O)NC(=O)C(C#N)=NOC` the outcome was “inactive”. With `Nc1cnn(-c2ccccc2)c(=O)c1Cl` the outcome was “inactive”. For `CC1(C)C(C=C(Cl)Cl)C1C(=O)OC(C#N)c1cccc(Oc2ccccc2)c1` (stereo not given), the AC50 was 13.9 µM (active). In the case of `CS(=O)(=O)c1cc(C(F)(F)F)ccc1C(=O)c1cnoc1C1CC1`, the outcome is reported as “inactive”. With `CC(C)=CC1C(C(=O)OCc2coc(Cc3ccccc3)c2)C1(C)C` (stereo not given) the AC50 was 12 µM (active). In the case of `CCOc1nc(C(Cl)(Cl)Cl)ns1`, the outcome is reported as “inactive”. In the case of `CC(C)NC(=O)N1CC(=O)N(c2cc(Cl)cc(Cl)c2)C1=O`, the AC50 is reported as 32.8 µM (active). In the case of `Nc1c(Cl)c(F)nc(OCC(=O)O)c1Cl`, the outcome is reported as “inactive”. In the case of `COCc1cnc(C2=NC(C)(C(C)C)C(=O)N2)c(C(=O)O)c1` (stereo not given), the outcome is reported as “inactive”. With `CNC(=O)N(C)c1nnc(C(C)(C)C)s1` the outcome was “inactive”. For `CC1(C)CON(Cc2ccccc2Cl)C1=O`, the outcome was “inactive”. In the case of `COc1cc(OC)nc(NC(=O)NS(=O)(=O)c2ncccc2OCC(F)(F)F)n1`, the outcome is reported as “inactive”. In the case of `COc1ccc(-c2ccccc2)cc1NNC(=O)OC(C)C`, the outcome is reported as “inactive”. With `N#CN=C1SCCN1Cc1ccc(Cl)nc1` the outcome was “inactive”. In the case of `CCCC(=NOCC)C1=C(O)CC(CC(C)SCC)CC1=O` (stereo not given), the outcome is reported as “inactive”. With `CCCN(CC)CC1COC2(CCC(C(C)(C)C)CC2)O1` (stereo not given) the outcome was “inactive”. For `N#Cc1c(Cl)cccc1Cl`, the outcome was “inactive”. For `Nc1c(Cl)c(Cl)nc(C(=O)O)c1Cl`, the outcome was “inactive”. For `Clc1cccc(C(Cl)(Cl)Cl)n1`, the outcome was “inactive”. For `COC(=O)NC(=S)Nc1ccccc1NC(=S)NC(=O)OC`, the outcome was “inactive”. With `CCCCC(O)(Cn1cncn1)c1ccc(Cl)cc1Cl` (stereo not given) the AC50 was 36.5 µM (active). For `COC(=O)c1c(C(F)F)nc(C(F)(F)F)c(C2=NCCS2)c1CC(C)C`, the AC50 was 33.4 µM (active). For `CCOP(=S)(OCC)Oc1nc(Cl)n(C(C)C)n1`, the outcome was “inactive”. In the case of `CCN(CC)c1nc(C)cc(OP(=S)(OC)OC)n1`, the outcome is reported as “inactive”. For `CC1(C)C(C(=O)OC(C#N)c2cccc(Oc3ccccc3)c2)C1(C)C` (stereo not given), the outcome was “inactive”. For `C=CCOC(=O)C(C)(C)OC(=O)c1cc(-n2c(=O)cc(C(F)(F)F)n(C)c2=O)ccc1Cl`, the AC50 was 2.18 µM (active). For `CNC(=O)Oc1cccc2ccccc12`, the outcome was “inactive”. For `CCNP(=S)(OC)O/C(C)=C/C(=O)OC(C)C` (stereo not given), the outcome was “inactive”. With `COCC(=O)N(c1c(C)cccc1C)C(C)C(=O)OC` (stereo not given) the outcome was “inactive”. In the case of `Cc1c(COC(=O)[C@@H]2[C@H](/C=C(\Cl)C(F)(F)F)C2(C)C)cccc1-c1ccccc1`, the outcome is reported as “inactive”. With `CCOP(=O)(OCC)Oc1nc(Cl)c(Cl)cc1Cl` the AC50 was 20 µM (active). In the case of `CCOC(=O)C(C)OC(=O)c1cc(Oc2ccc(C(F)(F)F)cc2Cl)ccc1[N+](=O)[O-]` (stereo not given), the AC50 is reported as 13.3 µM (active). With `CCCCC(C#N)(Cn1cncn1)c1ccc(Cl)cc1` (stereo not given) the outcome was “inactive”. For `Cc1cnc(C2=NC(C)(C(C)C)C(=O)N2)c(C(=O)O)c1` (stereo not given), the outcome was “inactive”. For `Cc1ccc(N=CN(C)C=Nc2ccc(C)cc2C)c(C)c1`, the AC50 was 37.6 µM (active). With `C=C(C)CN(CC)c1c([N+](=O)[O-])cc(C(F)(F)F)cc1[N+](=O)[O-]` the outcome was “inactive”. For `CC1(C)CCC(=Cc2ccc(Cl)cc2)C1(O)Cn1cncn1` (stereo not given), the outcome was “inactive”. For `COP(=O)(OC)O/C(C)=C/C(=O)N(C)C`, the outcome was “inactive”. For `COC(=O)N(C(=O)N1CO[C@@]2(C(=O)OC)Cc3cc(Cl)ccc3C2=N1)c1ccc(OC(F)(F)F)cc1`, the outcome was “inactive”.

— PubChem BioAssay (EPA / NIEHS)
